From PubChem BioAssay (NCI) come the findings set out here.

Compounds without any hit were thinned out: in the full panel of roughly 79,000, 15% have a hit. Values without a mark were called inactive. Calls of active or inactive are those of the source. No stated cut-off is given here; in the data, active means growth inhibition above about 70%; inactive means the rest.

Test [1] in a line: NCI Yeast Anticancer Drug Screen. Data for the rad50 strain (AID 155).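 Further: 0% = growth of vehicle-only cultures of the same strain.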 As to conditions: S. cerevisiae rad50 strain growth inhibition; at 50.0 µM; hits give high values. An outline of the steps: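 Relative growth inhibition (compound vs vehicle) was measured in yeast with a defined repair-gene alteration.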
Test [2] can be described thus: NCI Yeast Anticancer Drug Screen. Data for the mec2-1 strain (AID 157). The note with it: S. cerevisiae mec2-1 strain, at 50.0 µM, hits give high values. An outline of the steps:
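Mutant yeast (mec2-1) grown with compound; growth inhibition relative to vehicle control reported.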

A short description of test [3]: NCI Yeast Anticancer Drug Screen. Data for the sgs1 mgt1 strain (AID 161).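 Further: 0% = growth of cultures given vehicle only.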 As to conditions: S. cerevisiae sgs1 mgt1 strain, at 50.0 µM, hits give high values. The method in brief:
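This yeast growth screen uses a strain with defined DNA-repair lesions; compound-treated growth is compared with vehicle-treated growth.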

Test [4] can be described thus: NCI Yeast Anticancer Drug Screen. Data for the cln2 rad14 strain (AID 165).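 Further: 0% = growth equal to vehicle treated cultures.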 The note with it: S. cerevisiae cln2 rad14 strain, at 50.0 µM, hits give high values. The method in brief: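 Readout is yeast growth inhibition versus vehicle-treated controls, using a strain with cln2 and rad14 alterations exposed to compound.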
Test [5] in a line: NCI Yeast Anticancer Drug Screen. Data for the bub3 strain (AID 167). The note with it: S. cerevisiae bub3 mutant strain, at 50.0 µM, hits give high values. An outline of the steps: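 Screening used yeast with an engineered genetic alteration affecting cell cycle control. Compound-exposed cultures were compared with vehicle cultures, and reduced growth was taken as inhibition.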

Test [6] in a line: NCI Yeast Anticancer Drug Screen. Data for the mlh1 rad18 strain (AID 175). The note with it: S. cerevisiae mlh1 rad18 strain growth inhibition; at 50.0 µM; hits give high values. The method in brief: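 Genetically defined yeast (DNA repair-deficient) exposed to compounds; growth inhibition determined relative to vehicle.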

`Cc1c([N+](=O)[O-])cc2c(c1[N+](=O)[O-])C(C)(C)CC2(C)C`: the growth inhibition was -18.9% in test [1]; -22.5% in test [2]; -9.2% in test [3]; 10.4% in test [4]; 14.8% in test [5]; -6.3% in test [6].

In the case of `COP(=O)(OC)C(=O)c1ccc(C)cc1`, the growth inhibition in test [1] is 14.7%; in test [2], -6.05%; in test [3], 1.55%; in test [4], -36.8%; in test [5], 15.9%; in test [6] it was -7%.

On to `Nc1ccccc1Nc1ccccc1C(=O)[O-].Nc1ccccc1Nc1ccccc1C(=O)[O-].[Zn+2]`, for which the growth inhibition in test [1] is -19.2%; in test [2], -7%; in test [3] it was -15.2%; in test [4], 10.2%; in test [5], -29.4%; in test [6] it was -7.55%.

Take `C=C(C)[C@H]1CN[C@H](C(=O)O)[C@H]1CC(=O)O`: the growth inhibition was -5.6% in test [1]; -5% in test [2]; -6.15% in test [3]; -19.9% in test [4]; -6.5% in test [5]; 5.05% in test [6].

With `[CH3][Sn]([CH3])([CH3])[O]C(=O)CNC(=O)c1ccccc1`, the growth inhibition in test [1] is -8.55%; in test [2], -4.1%; in test [3], -2.3%; in test [4] it was 27.9%; in test [5], 4.25%; in test [6], -0.3%.

In the case of `CC1(C)[C@@H]2CC[C@]1(C)[C@H](OC(=O)C(Cl)(Cl)Cl)C2`, the growth inhibition in test [1] was -16.6%; in test [2], -5.35%; in test [3], -9.65%; in test [4] it was -19.3%; in test [5] it was 26.8%; in test [6], 9.75%.

As to `Cc1ccc2ccccc2c1`, the growth inhibition in test [1] is 3.9%; in test [2], -14.5%; in test [3] it was -6.05%; in test [4], -3.05%; in test [5] it was 2.4%; in test [6], -7.35%.

As for `O=C(CC([Se]c1ccccc1)c1ccccc1)c1ccccc1` (stereo not given), the growth inhibition in test [1] is 98% (active); in test [2], 88.8% (active); in test [3], 95.7% (active); in test [4], 89.4% (active); in test [5], 93.7% (active); in test [6] it was 98% (active).

As to `O=C(Nc1ccc(S(=O)(=O)Nc2ccc(N=Nc3ccc(N=Nc4ccccc4)cc3)cc2)cc1)C(N1CC1)(N1CC1)N1CC1`, the growth inhibition in test [1] is 30.4%; in test [2], -9.5%; in test [3], 3.95%; in test [4] it was 9.05%; in test [5], -3.8%; in test [6], -7.35%.

With `CCCCN(CCCC)CC(=O)c1ccc(Br)cc1`, the growth inhibition was 7.05% in test [1]; 2.5% in test [2]; 20.2% in test [3]; -24.4% in test [4]; 18% in test [5]; 27.6% in test [6].

Consider `CCOC(=O)C1Oc2ccc([N+](=O)[O-])c3c2C1(O)CCC3` (stereo not given), for which the growth inhibition in test [1] is 7.2%; in test [2] it was 1.3%; in test [3] it was 5.8%; in test [4] it was 26.6%; in test [5] it was -8.8%; in test [6] it was -6.65%.

In the case of `COc1cccc(C=C2C(=O)NC(=S)NC2=O)c1O`, the growth inhibition in test [1] is -8.95%; in test [2], -12.6%; in test [3], -4.35%; in test [4] it was 15.7%; in test [5], -2.25%; in test [6], 26.6%.

In the case of `Cc1ccc2nc(NC(=O)C(=O)C3C(=O)NC(=S)NC3=O)sc2c1`, the growth inhibition was -2.75% in test [1]; -19.1% in test [2]; 2.85% in test [3]; 2.4% in test [4]; -8.95% in test [5]; -40% in test [6].

Regarding `OC/C=C\c1ccc2c(c1)OCO2`, the growth inhibition was -19.2% in test [1]; 14.2% in test [2]; 17.2% in test [3]; -9% in test [4]; -58.5% in test [5]; -32.5% in test [6].

In the case of `Nc1cc(N)nc(N)n1`, the growth inhibition in test [1] is 18.1%; in test [2], -2.9%; in test [3], 1.35%; in test [4], -4.6%; in test [5], -18.9%; in test [6], 6.2%.

Consider `CNC(=O)c1cc(N(CCCl)CCCl)c([N+](=O)[O-])cc1[N+](=O)[O-]`, for which the growth inhibition in test [1] was -3.15%; in test [2], -17.5%; in test [3] it was -6.05%; in test [4], 10%; in test [5] it was -3.15%; in test [6], 19.4%.

`CC1(C)SC2C(NC(=O)Cc3ccccc3)C(=O)N2C1C(=O)O` (stereo not given): the growth inhibition in test [1] is 1.45%; in test [2], -16.6%; in test [3], -22.4%; in test [4], -97.3%; in test [5], -36.1%; in test [6], -9.6%.

Turning to `O=C(O)C(CSC(c1ccccc1)c1ccccc1)N1C(=O)c2ccccc2C1=O` (stereo not given), the growth inhibition was 47.9% in test [1]; 36.4% in test [2]; 46.4% in test [3]; 43.3% in test [4]; 29.1% in test [5]; 44.7% in test [6].

Regarding `CCC(C(=O)NC1CN2CCC1CC2)c1ccccc1` (stereo not given), the growth inhibition in test [1] is -6.25%; in test [2], -23.3%; in test [3] it was -27.4%; in test [4], -3.15%; in test [5], -2.6%; in test [6], -13.2%.

Consider `O=C([O-])C[SH2+].[Co+3].[NH-]CC[NH-].[NH-]CC[NH-].[O-][Cl+3]([O-])([O-])O`, for which the growth inhibition was 7.4% in test [1]; 20.1% in test [2]; 14.3% in test [3]; -16.6% in test [4]; 17.4% in test [5]; 20.4% in test [6].
